Laboratory results published in PubChem BioAssay (Tox21).
Values joined by “and” are separate entries in the source; they are usually repeats but may differ in a detail not shown here. Equal entries are not always repeated. Records with an inconclusive call do not appear. Where a call stands in place of a potency, no number is given. Active and inactive are the calls of the source. Unless noted, calls follow the shape of the dose curve; as a rule, active = well fitted curve in the direction sought with a large enough effect in the repeat runs; inconclusive = weak or mixed curves; inactive = no such curve, though single readings can be large; an effect the other way counts as inactive or inconclusive.

Assays:
[1] = qHTS assay to identify small molecule agonists of the peroxisome proliferator-activated receptor delta (PPARd) signaling pathway - cell viability counter screen (AID 743211); also: nearly all actives have a fitted effect of over 55% in size
Method in brief: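 Tox21 library compounds, delivered in DMSO, were incubated 17 h with PPARd-bla HEK293H cells; cytotoxicity was taken from CellTiter-Glo luminescence read 30 min after reagent addition.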

[2] = target: Peroxisome proliferator-activated receptor delta (Homo sapiens) (UniProt Q03181); test: qHTS assay to identify small molecule agonists of the peroxisome proliferator-activated receptor delta (PPARd) signaling pathway (AID 743212; calls by dose curve)
Peroxisome proliferator-activated receptor delta (Homo sapiens), sequence (Q03181 whole entry, looked up): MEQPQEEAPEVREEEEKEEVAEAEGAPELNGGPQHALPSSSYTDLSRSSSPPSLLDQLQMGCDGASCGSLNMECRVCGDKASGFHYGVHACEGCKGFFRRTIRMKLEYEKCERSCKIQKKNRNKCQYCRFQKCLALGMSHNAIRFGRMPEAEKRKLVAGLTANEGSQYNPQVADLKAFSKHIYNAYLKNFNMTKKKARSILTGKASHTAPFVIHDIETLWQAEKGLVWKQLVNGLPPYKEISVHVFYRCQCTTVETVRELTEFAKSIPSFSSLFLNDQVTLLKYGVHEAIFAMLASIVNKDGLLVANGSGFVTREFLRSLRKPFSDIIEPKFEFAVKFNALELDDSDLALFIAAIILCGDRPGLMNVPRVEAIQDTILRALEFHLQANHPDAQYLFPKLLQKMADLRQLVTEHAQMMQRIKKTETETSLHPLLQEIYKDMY
Method in brief: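 Beta-lactamase reporter readout: a ratiometric FRET signal from the LiveBLAzer substrate after 2 h at room temperature. Compound exposure at 37 °C in PPARδ-bla HEK293H cells driven by an upstream activator sequence.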

[3] = qHTS assay to identify small molecule antagonists of the peroxisome proliferator-activated receptor delta (PPARd) signaling pathway - cell viability counter screen (AID 743213); also: nearly all actives have a fitted effect of over 50% in size
Method in brief: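 Cytotoxicity counter screen: CellTiter-Glo luminescence read 30 min after addition, in the same wells as the reporter assay. There, PPARd UAS-bla HEK293H cells (3000/well) were treated 17 h at 37 C with compound and 300 nM L165041.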

[4] = qHTS assay to identify small molecule agonists of the farnesoid-X-receptor (FXR) signaling pathway - cell viability counter screen (AID 743218); also: nearly all actives have a fitted effect of over 45% in size
Method in brief: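 Luminescence from CellTiter-Glo, read after 30 min at RT, reports viability of GeneBLAzer FXR-UAS-bla HEK 293T cells treated 16 h with compounds in the wells used for the beta-lactamase reporter.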

[5] = qHTS assay to identify small molecule antagonists of the farnesoid-X-receptor (FXR) signaling pathway - cell viability counter screen (AID 743221; active = well fitted cell-killing curve with a large enough effect in the repeat runs, not every such curve was filed as active; also: nearly all actives have a fitted effect of over 50% in size)
Method in brief: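 Cytotoxicity is taken from ATP luminescence (CellTiter-Glo, 30 min, room temperature) in FXR-bla HEK 293T cells previously incubated 16 h at 37 C with compound and chenodeoxycholic acid at 50 uM final.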

[6] = target: Vitamin D3 receptor (Homo sapiens) (UniProt P11473); test: qHTS assay to identify small molecule antagonists of the vitamin D receptor (VDR) signaling pathway (AID 743223; active = well fitted inhibition curve with a large enough effect in the signal ratio in the repeat runs, not every such curve was filed as active; the % refers to the signal ratio)
Vitamin D3 receptor (Homo sapiens), sequence (P11473 whole entry, looked up): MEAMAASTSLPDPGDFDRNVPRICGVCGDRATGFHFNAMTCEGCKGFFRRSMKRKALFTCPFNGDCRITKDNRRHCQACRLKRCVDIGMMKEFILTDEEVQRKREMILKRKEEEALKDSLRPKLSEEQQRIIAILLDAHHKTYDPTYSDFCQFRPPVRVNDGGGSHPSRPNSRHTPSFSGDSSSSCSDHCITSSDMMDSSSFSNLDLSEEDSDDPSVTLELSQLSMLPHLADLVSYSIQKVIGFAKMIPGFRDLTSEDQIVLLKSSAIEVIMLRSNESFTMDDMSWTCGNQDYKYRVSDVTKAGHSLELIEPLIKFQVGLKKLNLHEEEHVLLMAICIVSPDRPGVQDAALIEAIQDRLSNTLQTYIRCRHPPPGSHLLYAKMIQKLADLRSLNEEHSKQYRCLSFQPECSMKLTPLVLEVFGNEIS
Method in brief: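 Quantitative HTS in VDR-bla reporter cells stimulated with 1alpha,25-dihydroxyvitamin D3, 3 nM final. Compound exposure 16 h, 37C, 5% CO2. Read-out: beta-lactamase FRET substrate fluorescence, 2 h RT.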

[7] = qHTS assay to identify small molecule agonists of the vitamin D receptor (VDR) signaling pathway - cell viability counter screen (AID 743224); also: series mostly up to about 63 µM; nearly all actives have a fitted effect of over 50% in size
Method in brief: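 Cytotoxicity counter screen: VDR-bla cells, 16 h compound exposure at 37C, 5% CO2; CellTiter-Glo luminescence, 30 min RT, same wells as bla read.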

[8] = qHTS assay to identify small molecule antagonists of the vitamin D receptor (VDR) signaling pathway - cell viability counter screen (AID 743225); also: nearly all actives have a fitted effect of over 50% in size
Method in brief: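 Same-well multiplex: following 16 h treatment of HEK 293T cells carrying a UAS-driven beta-lactamase reporter with compound and agonist (3 nM final), and a 2 h FRET substrate step, CellTiter-Glo was added and luminescence read after 30 min.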

[9] = qHTS assay to identify small molecule agonists of the NFkB signaling pathway - cell viability counter screen (AID 1159515; calls by dose curve; also: series mostly up to about 61 µM; nearly all actives have a fitted effect of over 55% in size)
Method in brief: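 ME-180 NFkB-bla cells, 2,000/well; overnight attach; compound 5 hr, 37 C/5% CO2; LiveBLAzer substrate 1.5 hr RT; then CellTiter-Glo in same wells, 30 min RT, luminescence read.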

[10] = qHTS assay to identify small molecule agonists of the endoplasmic reticulum stress response signaling pathway (AID 1159516; active = well fitted activation curve with a large enough effect in the signal ratio in the repeat runs, not every such curve was filed as active; the % refers to the signal ratio)
Method in brief: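 HeLa ESRE-bla reporter line; cpd 5 h, 37 C/5% CO2; LiveBLAzer B/G FRET substrate 2 h RT; ex 405, em 460/530 nm.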

[11] = qHTS assay to identify small molecule agonists of the endoplasmic reticulum stress response signaling pathway - cell viability counter screen (AID 1159517; calls by dose curve)
Method in brief: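 ESRE-bla HeLa cells (1,500/well) were plated overnight at 37 C and exposed to compounds for 5 hr. After the 2 hr beta-lactamase substrate read, CellTiter-Glo went into the same wells, and luminescence was read after 30 min at room temperature.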

[12] = qHTS assay to identify small molecule antagonists of the retinoid-related orphan receptor gamma (ROR-gamma) signaling pathway - cell viability counter screen (AID 1159520); also: nearly all actives have a fitted effect of over 50% in size
Method in brief: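 Cytotoxicity was read from cellular ATP (CellTiter-Glo luminescence) after 16 hr at 37 C with 1 uM doxycycline induction. The inducer was added 2 hr after compound transfer to Tet-on ROR gamma CHO cells.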

[13] = qHTS assay to identify small molecule agonists of the AP-1 signaling pathway - cell viability counter screen (AID 1159525; calls by dose curve; also: nearly all actives have a fitted effect of over 55% in size)
Method in brief: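 Intracellular ATP by Cell Titer Glo luminescence (30 min, RT) in the same ME-180 AP-1-bla wells after the 5 h compound exposure at 37 °C. Normalised to tetra n-octyl ammonium bromide and DMSO controls.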

[14] = qHTS assay to identify small molecule agonists of the AP-1 signaling pathway (AID 1159526; calls by dose curve)
[15] = target: Peroxisome proliferator-activated receptor delta (Homo sapiens) (UniProt Q03181); test: qHTS assay to identify small molecule antagonists of the peroxisome proliferator-activated receptor delta (PPARd) signaling pathway (AID 743215; active = well fitted inhibition curve with a large enough effect in the signal ratio in the repeat runs, not every such curve was filed as active; the % refers to the signal ratio;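 also: cells stimulated with agonist L165041 at 300 nM final during compound exposure; series mostly up to about 62 µM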)
Method in brief: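 HEK293H GeneBLAzer PPARd UAS-bla reporter cells; cpd + L165041 300 nM final, 17 h 37 C; LiveBLAzer B/G FRET substrate 2 h RT; fluorescence intensity read-out. Antagonist mode.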

[16] = target: Vitamin D3 receptor (Homo sapiens) (UniProt P11473); test: qHTS assay to identify small molecule agonists of the vitamin D receptor (VDR) signaling pathway (AID 743222; calls by dose curve)
Method in brief: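 Beta-lactamase reporter readout (LiveBLAzer B/G FRET, 2 h RT) in VDR-bla cells after 16 h compound treatment at 37C, 5% CO2; cells pre-incubated 4 h before pin transfer of DMSO solutions.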

[17] = target: Retinoic acid receptor RXR-alpha (Homo sapiens) (UniProt P19793); test: qHTS assay to identify small molecule agonists of the RXR signaling pathway (AID 1159527; calls by dose curve; also: nearly all actives have a fitted effect of over 35% in size)
Retinoic acid receptor RXR-alpha (Homo sapiens), sequence (P19793 whole entry, looked up): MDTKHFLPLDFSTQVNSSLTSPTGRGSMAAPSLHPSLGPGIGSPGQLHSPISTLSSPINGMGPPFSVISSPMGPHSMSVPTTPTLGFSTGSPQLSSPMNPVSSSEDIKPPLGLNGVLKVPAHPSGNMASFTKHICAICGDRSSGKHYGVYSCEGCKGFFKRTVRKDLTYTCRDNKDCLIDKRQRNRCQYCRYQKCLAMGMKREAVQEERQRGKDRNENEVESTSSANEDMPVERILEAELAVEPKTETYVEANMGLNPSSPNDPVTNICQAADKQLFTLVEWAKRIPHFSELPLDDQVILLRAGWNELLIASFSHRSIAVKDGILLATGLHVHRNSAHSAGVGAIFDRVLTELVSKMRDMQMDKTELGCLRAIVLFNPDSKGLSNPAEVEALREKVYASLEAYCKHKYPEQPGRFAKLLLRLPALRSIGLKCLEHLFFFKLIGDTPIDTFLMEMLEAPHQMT
Method in brief: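 Compounds in DMSO were added to RXR-alpha-UAS-bla HEK 293T cells kept in 2% charcoal-stripped serum, and incubated 16 hr at 37 C with 5% CO2. Reporter signal came from a 2 hr B/G FRET substrate step.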

[18] = target: Nuclear receptor ROR-gamma (Homo sapiens) (UniProt P51449); test: qHTS assay to identify small molecule antagonists of the retinoid-related orphan receptor gamma (ROR-gamma) signaling pathway (AID 1159521; also: nearly all actives have a fitted effect of over 50% in size; also: potency is read from the fitted curve at half-maximal effect)
Method in brief: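 Inducible-expression reporter assay: doxycycline (1 uM final) switched on RORγ in CHO cells bearing a ROR response element-luciferase construct, with test compounds present from 2 h beforehand. Decreased luminescence after 16 h defined antagonist activity.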

[19] = target: Bile acid receptor (Homo sapiens) (UniProt Q96RI1); test: qHTS assay to identify small molecule antagonists of the farnesoid-X-receptor (FXR) signaling pathway (AID 743217; active = well fitted inhibition curve with a large enough effect in the signal ratio in the repeat runs, not every such curve was filed as active; the % refers to the signal ratio)
Bile acid receptor (Homo sapiens), sequence (Q96RI1 whole entry, looked up): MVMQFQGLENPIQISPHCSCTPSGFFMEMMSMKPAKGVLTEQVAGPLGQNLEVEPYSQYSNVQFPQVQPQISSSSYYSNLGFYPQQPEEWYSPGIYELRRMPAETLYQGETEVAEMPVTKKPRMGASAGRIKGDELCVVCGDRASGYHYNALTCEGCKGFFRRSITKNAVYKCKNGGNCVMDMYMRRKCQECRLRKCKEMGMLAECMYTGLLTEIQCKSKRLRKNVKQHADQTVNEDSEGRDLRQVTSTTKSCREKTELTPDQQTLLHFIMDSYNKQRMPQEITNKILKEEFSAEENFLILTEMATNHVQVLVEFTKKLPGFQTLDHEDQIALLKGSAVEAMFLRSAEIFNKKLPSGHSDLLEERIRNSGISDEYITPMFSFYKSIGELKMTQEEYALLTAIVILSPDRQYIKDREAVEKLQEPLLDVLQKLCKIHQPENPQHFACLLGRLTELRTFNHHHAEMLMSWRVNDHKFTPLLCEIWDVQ
Method in brief: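 Read-out: beta-lactamase FRET fluorescence (LiveBLAzer B/G substrate, 2 h, room temperature) in GeneBLAzer FXR-UAS-bla HEK 293T cells. Compounds were co-dosed with 50 uM chenodeoxycholic acid (final) and incubated 16 h at 37 °C.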

[20] = target: Bile acid receptor (Homo sapiens) (UniProt Q96RI1); test: qHTS assay to identify small molecule agonists of the farnesoid-X-receptor (FXR) signaling pathway (AID 743220; active = well fitted activation curve with a large enough effect in the signal ratio in the repeat runs, not every such curve was filed as active; the % refers to the signal ratio)
Method in brief: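 FXR-UAS-bla HEK 293T cells carrying a UAS-driven beta-lactamase reporter were plated for 5 h at 37C/5% CO2, then exposed to DMSO-dissolved Tox21 10K compounds for 16 h at 37C. A LiveBLAzer B/G FRET substrate was loaded for 2 h at room temperature before fluorescence reading.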

SMILES | Potency [1] | outcome [2] | Potency [3] | Potency [4] | Potency [5] | outcome [6] | Potency [7] | Potency [8] | Potency [9] | Potency [10] | Potency [11] | Potency [12] | Potency [13] | Potency [14] | outcome [15] | outcome [16] | Potency [17] | Potency [18] | Potency [19] | outcome [20]
CC1(C)O[C@@H]2C[C@H]3[C@@H]4C[C@H](F)C5=CC(=O)C=C[C@]5(C)[C@@]4(F)[C@@H](O)C[C@]3(C)[C@]2(C(=O)CO)O1 | inactive | inactive | inactive | inactive | inactive | inactive | inactive | inactive | inactive | inactive | inactive | inactive | inactive | inactive |  |  |  |  |  | 
COc1ccc(-c2coc3cc(O)cc(O)c3c2=O)cc1 | inactive |  | inactive | inactive |  | inactive | inactive | inactive | inactive | inactive |  | inactive |  |  | inactive | inactive | inactive |  |  | 
CCCCCCC(C)O (stereo not given) | inactive | inactive | inactive | inactive | inactive | inactive | inactive | inactive | inactive | inactive |  | inactive | inactive | inactive | inactive | inactive |  | inactive |  | 
CC[C@]12CCCN3CCc4c(n(c5ccccc45)[C@@](O)(C(=O)OC)C1)[C@@H]32 | inactive |  | inactive |  | inactive | inactive | inactive | inactive | inactive | inactive | inactive | inactive | inactive |  |  | inactive |  |  |  | 
CN(C)/N=N/c1nc[nH]c1C(N)=O | inactive | inactive | inactive | inactive | inactive |  | inactive | inactive | inactive | inactive |  | inactive | inactive | inactive | inactive |  |  | inactive | inactive | inactive
C=C[C@H]1CN2CC[C@H]1C[C@@H]2[C@@H](O)c1ccnc2ccc(OC)cc12 | inactive | inactive | inactive |  |  |  |  |  | inactive | inactive | inactive | inactive | inactive | inactive | inactive |  |  |  |  | 
O=C(O)CCCC(=O)O | inactive | inactive | inactive | inactive | inactive |  | inactive | inactive | inactive | inactive |  | inactive | inactive | inactive | inactive |  | inactive | inactive |  | 
[Na+] | inactive | inactive | inactive | inactive | inactive |  | inactive | inactive | inactive | inactive | inactive | inactive | inactive | inactive | inactive |  | inactive |  |  | 
CCCCCC=O | inactive | inactive | inactive | inactive | inactive | inactive | inactive | inactive | inactive | inactive |  | inactive | inactive | inactive |  | inactive |  |  | inactive | inactive
Nc1ccc2c(O)cc(S(=O)(=O)O)cc2c1 | inactive | inactive | inactive |  | inactive |  | inactive | inactive | inactive | inactive |  | inactive | inactive |  | inactive |  |  | 9.7 µM (active) and 5.45 µM (active) |  | 
Oc1c(Cl)ccc(Cl)c1Cl | inactive | inactive | inactive | inactive | inactive | inactive | inactive | inactive | inactive | inactive | inactive | inactive | inactive | inactive | inactive | inactive |  |  | inactive | inactive
Nc1ccc(O)c(N)c1 | inactive |  | inactive |  | inactive | inactive | inactive | inactive | inactive | inactive |  | inactive | inactive | inactive |  | inactive | inactive | inactive |  | 
